Measurements as given in PubChem BioAssay AID1458 (National Center for Advancing Translational Sciences (NCATS), 2008).
The whole screen tested about 210,000 compounds, of which about 5,900 (2.8%) were called active. Entries that show only a call come without a potency. Roughly 5% stayed inconclusive and do not appear here. This is one part of a sample in which actives are shown more often than they occur. Calls follow the shape of the dose curve; as a rule, active = well fitted activation curve with a large enough effect; inconclusive = small, poorly fitted or top-dose-only effect; inactive = no such curve, though single readings can be large or run the other way.

Assay: qHTS Assay for Enhancers of SMN2 Splice Variant Expression; also: nearly all actives have a fitted effect of over 55% in size
Details: HEK293 SMN2-luciferase splicing reporter, luminescence, 30-36 h; series mostly up to 46.1 µM
Excerpt: NIH Chemical Genomics Center [NCGC] NIH Molecular Libraries Probe Production centers Network [MLPCN] MLPCN Grant: R03 MH084179-01 Assay Submitter (PI): Elliot Androphy NCGC Assay Overview: Spinal muscular atrophy (SMA) is caused by insufficient levels of the survival motor neuron protein SMN. The SMN locus on chromosome 5q13 contains two inverted copies of SMN called SMN1 and SMN2 which are 99% identical at the amino acid level. SMN1 is a fully functional protein and SMN2 skips exon 7 90% of the time. Skipping of exon 7 produces non-functional protein product. 10% of the SMN2 protein includes exon 7 and is fully functional. In the SMA disease state, mutations in the SMN1 locus are the cause of the disease state. Because only 10% of SMN2 is of the fully functional form, it is not sufficient to overcome the deficiency produced by the loss of the SMN1 product. A therapy that either increase the amount of SMN2 product made or to increase the inclusion of exon 7 has been proposed for the treatment of SMA. We have designed an assay to identify small molecules that can increase the amount of functional SMN2 product by appending a luciferase reporter gene after the native SMN2 gene, such that inclusion of exon 7 in the expressed product places the luciferase sequence in frame, thus generating functional luciferase enzyme.
NCGC Assay Protocol Summary: This screen utilizes a luciferase reporter gene assay, combining the promoter and splicing based cassettes in tandem with the major portion of the native SMN2 cDNA, and then transfected into HEK293 cells. Compounds that increase luciferase signal presumably enhance expression of the functional SMN2 splice variant. Passaging media contained DMEM w/ glutamax (+phenol red) 10% FCS, 1x pen/strep, 200 ug/ml hygro, 1x sodium pyruvate. Assay media contained DMEM w/ glutamax (-phenol red) 10% FCS, 1x pen strep, 1x pyruvate Sequence, Parameter, Value, Description (1) Cells, […], 2000 cells/well, 1536 TC treated White solid bottom plate (2) Time, 10-12 hours, 37C 5% CO2 (3) Compound, 23 nl, MLSMR Library (4) Control Compound, 23 nL, Sodium butyrate st 4.5mM (final) conc (5) Time, 30-36 hours, 37C 5% CO2 (6) Reagent, 3 ul, One Glo (TM) from Promega (7) Time, 5-15 minutes, Room temp (8) Detector, Viewlux: luminescent read, 60 second integration, high speed 2x binning Keywords: Spinal muscular atrophy, SMA, SMN2, high throughput screening, MLSMR, MLPCN, NIH Roadmap, qHTS and NCGC
Potency is read from the fitted curve at half-maximal effect.

| SMILES | Potency |
| --- | --- |
| O=C(CCCCn1c(=O)c2ccccc2n(CC(=O)Nc2cccc(C(F)(F)F)c2)c1=O)NCc1ccc2c(c1)OCO2 | inactive |
| FC(F)(F)c1cnc(Oc2ccccc2-c2nnc(-c3ccc(Cl)cc3)o2)c(Cl)c1 | inactive |
| COc1ccc(C2=CC(c3ccccc3Cl)n3nc(-c4ccc(Cl)cc4)nc3N2)cc1 (stereo not drawn) | inactive |
| CC(C)(C)c1ccc(/C=C/C(=O)Nc2ncccn2)cc1 | 22.4 µM (active) |
| Cc1ccc(Nc2ccccc2N)cc1 | inactive |
| Cc1cccc(NC(=O)CN(c2ccc(C(C)C)cc2)S(=O)(=O)c2c(C)nn(C)c2C)c1C | inactive |
| O=C(CSc1cccc[n+]1[O-])c1ccc(-c2ccccc2)cc1 | 12.6 µM (active) |
| O=C(Nc1nnc(Cc2ccccc2)s1)c1cnccn1 | inactive |
| CCOc1ccc(C(=O)/C=C/c2cn(CC(O)CN3CCCCCC3)c3ccccc23)cc1 (stereo not drawn) | inactive |
| COc1cc(/C=C2/C(=O)ON=C2C)ccc1OCc1cccc(F)c1 | 12.6 µM (active) |
| COc1ccccc1NC(=O)C1=C(C)NC(=O)NC1c1ccc(C)s1 (stereo not drawn) | inactive |
| O=Cc1ccc(OCc2cn3ccccc3n2)cc1 | 11.2 µM (active) |
| COC(=O)c1cc(NC(=O)c2sc3ccccc3c2Cl)cc(C(=O)OC)c1 | inactive |
| COc1cc(CNCCSc2nnnn2C)ccc1OCc1ccc(Cl)cc1Cl | inactive |
| CCCOc1ccccc1-c1nc(SCCC(=O)O)n[nH]1 | 7.08 µM (active) |
| CCOc1ccc2nc(N3CCCC(C(=O)Nc4cc(C)ccc4C)C3)sc2c1 (stereo not drawn) | 14.1 µM (active) |
| O=C(Nc1cc2ccccc2oc1=O)C1CCCCC1 | 4.47 µM (active) |
| COc1ccc(CC(=O)c2ccc(O)cc2O)cc1OC | inactive |
| COc1ccccc1NC(=O)c1ccc(C)s1 | 12.6 µM (active) |
| COc1ccc(NC(=O)C(=O)NCc2ccco2)cc1 | inactive |
| CCc1ccc(S(=O)(=O)Nc2cc3c(C(=O)OCc4ccccc4)c(C)oc3c3ccccc23)cc1 | inactive |
| CCOC(=O)c1ccc(NC(=O)C2CC(=O)NC(=Nc3ccc(C)c(C)c3)S2)cc1 (stereo not drawn) | inactive |
| O=C(NC1CCC(O)CC1)c1ccc(S(=O)(=O)NCc2ccco2)cc1 (stereo not drawn) | inactive |
| CCOc1ccc(-c2nonc2NC(=O)c2oc3ccc(CC)cc3c2C)cc1 | inactive |
| CCN(CC)S(=O)(=O)c1ccc2c(c1)N(CC(=O)NCc1ccccc1)C(=O)CS2 | inactive |
| COc1ccc(NC(=O)CCN2CCN(CCO)CC2)cc1 | inactive |

| SMILES | Potency |
| --- | --- |
| O=C(Nc1ccc2c(c1)OCCO2)c1cnccn1 | 12.6 µM (active) |
| COc1ccccc1-c1noc(CSc2nnc(-c3ccccc3)n2-c2ccc(C)c(C)c2)n1 | inactive |
| COc1ccc(-c2noc(CCC(=O)N(C)c3ccccc3C)n2)cc1 | inactive |
| CCSc1nnc(NC(=O)Cc2ccccc2OC)s1 | inactive |
| COc1ccc(/C=N/Nc2nc3ccccc3o2)cc1OC | 6.31 µM (active) |
| Cn1c(=O)n(Cc2ccco2)c(=N)c2c3c(sc21)CCCC3 | inactive |
| Cc1cc2nc(SCCN3CCOCC3)[nH]c2cc1C | 14.1 µM (active) |
| Cc1nc(C)c(-c2csc(NCCc3ccccc3)n2)s1 | inactive |
| CC(C)(C)OC(=O)N/N=C/c1ccc(C(=O)O)cc1 | inactive |
| Nc1ccc(S(=O)(=O)Nc2nccc(/C=C/c3ccc(Br)s3)n2)cc1 | inactive |
| Cc1cc(C)cc(OCC(=O)Nc2nc(-c3ccc(F)cc3)ns2)c1 | inactive |
| Cc1cccn2c(=O)c3cc(C(=O)NC(C)c4ccccc4)c(=N)n(CCCO)c3nc12 (stereo not drawn) | inactive |
| CCC(=O)N1CCc2cc(S(=O)(=O)CCC(=O)N3CCN(c4ccccc4F)CC3)ccc21 | inactive |
| COC(=O)c1sc2ncccc2c1-n1c(C)ccc1C | inactive |
| CCOC(=O)c1nnn(CC(=O)NC(=O)Nc2ccccc2F)c1C(=O)OCC | inactive |
| Brc1cccc(-c2nnn3c2nc(NC2CCCCC2)c2ccccc23)c1 | inactive |
| CCS(=O)(=O)c1nc(S(=O)(=O)c2ccc(C)cc2)c(NCc2ccc(Cl)cc2)s1 | inactive |
| Cc1cc(NC(=O)c2cccc(Cl)c2)ccc1-c1cc2ccccc2oc1=O | inactive |
| O=C(NCc1ccco1)c1cccn2c(=O)c3c4c(sc3nc12)CCCC4 | inactive |
| CC1=C(C(=O)OCC(C)C)C(c2ccc(OCc3ccccc3)cc2)N2C(=O)CCSC2=N1 (stereo not drawn) | inactive |
| Cc1cc(-n2nc(C)cc2C)n2nc(C)c(-c3ccccc3)c2n1 | inactive |
| Cc1c(NC(=O)Nc2ccc(F)c(Cl)c2)c(=O)n(-c2ccccc2)n1C | inactive |
| O=C(Nc1nnc(SCc2ccccc2)s1)c1ccco1 | inactive |
| COc1ccc(N2CCN(C(=O)CSc3nc4cc(OC)c(OC)cc4cc3C#N)CC2)cc1 | inactive |
| COc1ccc(Nc2ncc(F)c(N3CCOCC3)n2)cc1 | 10 µM (active) |
| Cc1nn(CCOc2ccccc2)c(=O)n1-c1ccccc1F | 17.8 µM (active) |

| SMILES | Potency |
| --- | --- |
| Cc1nc(-c2ccc(NC(=O)c3cccs3)cc2)cs1 | 3.16 µM (active) |
| Cc1cc(-c2ccccc2)n2nc(C)c(-c3ccccc3)c2n1 | inactive |
| NS(=O)(=O)c1ccc(Nc2nc(-c3ccccc3)cs2)cc1 | inactive |
| COc1ccc(-n2c(SC)nc3sc4c(c3c2=O)CCN(C(C)=O)C4)cc1 | inactive |
| COc1cc(/C=C2/C(=O)ON=C2C)ccc1OCc1ccccc1F | inactive |
| Fc1ccc(CSc2nnc(-c3cc4c(s3)-c3ccccc3CC4)o2)cc1 | inactive |
| c1cnn(-c2cc(N3CCOCC3)ncn2)c1 | inactive |
| CCN1CCN(c2cc(C)c3cc(NC(=O)c4cc(Cl)ccc4OC)ccc3n2)CC1 | inactive |
| CCc1nn(CCCC(=O)NCc2ccccc2OC)c(=O)c2cc3occc3n12 | inactive |
| c1ccc(CCc2nc(-c3ccncc3)no2)cc1 | inactive |
| N#Cc1c(NC(=O)C2CC(Cl)=CCC2C(=O)O)sc2c1CCCCC2 (stereo not drawn) | inactive |
| Cc1ccc(F)cc1NC(=O)CCSc1nc(-c2ccco2)cc(C(F)(F)F)n1 | inactive |
| Cc1ccc(SCCC(=O)Nc2cc(C)on2)cc1 | inactive |
| Cc1ccc(C)c(N2CCN(C(=O)CN3C(=O)COc4ccc(S(=O)(=O)N5CCCCCC5)cc43)CC2)c1 | inactive |
| Cc1ccccc1-n1c(=O)c2ccccc2n(Cc2ccc(F)cc2)c1=O | inactive |
| Cc1cccc2c1N(CCOc1ccccc1)C(=O)C2=O | inactive |
| Cc1cc(NC(=O)c2ccc(-c3ccc(Cl)cc3)o2)cc(-c2nc3ncccc3o2)c1O | inactive |
| CC(=O)c1sc(NC(=O)C2=NN(c3ccccc3)C(=O)CC2)nc1C | inactive |
| COc1ccc(C(CC(=O)c2ccccc2)S(=O)(=O)c2ccccc2)cc1 (stereo not drawn) | 12.6 µM (active) |
| C/C=C(\C)C(=O)OC1C(OC(=O)C2(C)OC2C)c2cc3ccc(=O)oc3cc2OC1(C)C (stereo not drawn) | inactive |
| CCc1cc(C(N)=O)c(NC(=O)c2ccc(OC)cc2)s1 | 11.2 µM (active) |
| O=c1[nH]c2cc(Br)ccc2n2cccc12 | inactive |
| CCc1ccccc1NC(=O)c1ccc2c(c1)CCN2S(C)(=O)=O | inactive |
| CCCN(CCC)c1ccc(C(O)c2nnc(-c3ccccc3)o2)cc1 (stereo not drawn) | inactive |
| O=C(Nc1cc(-c2nc3ccccc3o2)ccc1Cl)c1cc([N+](=O)[O-])ccc1N1CCOCC1 | inactive |
| O=C(NCN1CCN(CCO)CC1)c1cnccn1 | inactive |

| SMILES | Potency |
| --- | --- |
| CCN(CC)c1ccc(/C=N/Nc2nc(C)cc(C)n2)c(O)c1 | inactive |
| S=C(NCc1ccc2c(c1)OCO2)NCc1ccco1 | inactive |
| COc1ccc(/C=N\NC(=O)c2sc(N)nc2C)cc1OC | inactive |
| O=C(CCS(=O)(=O)c1cc(Br)cc2c1N(C(=O)C1CC1)CC2)Nc1ccc(C(F)(F)F)cc1 | inactive |
| CCC1CCCCN1Cc1c(O)ccc2c(=O)c(Oc3ccccc3Cl)c(C(F)(F)F)oc12 (stereo not drawn) | inactive |
| C/C(=N\NC(=O)c1nc(C)cc(C)n1)c1ccccc1 | 11.2 µM (active) |
| Cc1ccc(C(=O)Cc2nnc(C)s2)cc1 | 12.6 µM (active) |
| O=C(Cc1ccccc1)NNC(=O)C1CCN(c2ncccn2)CC1 | inactive |
| COc1ccc(CCNC(=O)c2cc(-c3ccc4c(c3)OCO4)on2)cc1OC | inactive |
| CN(C)c1ccnc2sc3c(=O)n(Cc4ccccc4)cnc3c12 | inactive |
| COc1ccc2nc(Nc3nc(-c4cc5ccccc5oc4=O)cs3)sc2c1 | inactive |
| Cc1ccc(S(=O)(=O)N(C)CC(=O)NC2CCCC2)cc1 | inactive |
| Cc1ccc(NC(=O)c2sccc2C)cc1[N+](=O)[O-] | 14.1 µM (active) |
| Fc1ccc2c(c1)C(c1cccnc1)=NNC(c1cccs1)=N2 | inactive |
| C(=N\Nc1ccc2ccccc2n1)/c1ccc2c(c1)OCO2 | inactive |
| c1ccc(-n2ncc3c(N4CCCC4)ncnc32)cc1 | inactive |
| Cc1nn(CC(=O)O)c(=O)c2cc3cc(F)ccc3n12 | inactive |
| O=C(CCN1C(=O)c2ccncc2C1=O)Nc1ccc2c(c1)OCCO2 | inactive |
| Cc1cc(NC(=O)Nc2ccccc2)n(-c2ccccc2)n1 | inactive |
| COc1cccc2sc(N(CCCN(C)C)C(=O)C(c3ccccc3)c3ccccc3)nc12 | inactive |
| CCCCCC(=O)Nc1ccc2oc(-c3ccncc3)nc2c1 | inactive |
| Cn1c(=O)cc(OCC(=O)N2CCN(c3ccccc3)CC2)c2ccccc21 | inactive |
| COc1ccc(-c2nc(CN3CCC(C(=O)NCCN(CC(C)C)CC(C)C)CC3)c(C)o2)cc1OC | inactive |
| CCc1ccc2oc(-c3ccc(N)cc3)nc2c1 | 1 µM (active) |
| CC(C)c1ccc(OCC(=O)N(Cc2ccc(N(C)C)cc2)C2CCS(=O)(=O)C2)cc1 (stereo not drawn) | inactive |
